Eight compounds from PubChem BioAssay (NCI) can be followed below.

Common to all, as to experiment: NCI-60 one-dose screen, 48 h (100 = growth as untreated, 0 = no growth, -100 = all killed)
Details in all cases: 10 µM unless noted

Assay [1] relates to SK-MEL-2 melanoma.
The test system of assay [2] is EKVX NSCLC.
Assay [3] relates to UO-31 renal.
Assay [4] concerns TK-10 renal.
Assay [5] relates to ACHN renal.
The subject of assay [6] is CAKI-1 renal.
For assay [7], the system named is A498 renal.
The subject of assay [8] is CCRF-CEM leukemia.
The subject of assay [9] is MOLT-4 leukemia.
The subject of assay [10] is SR leukemia.
Assay [11] concerns RPMI-8226 leukemia.
Assay [12] relates to OVCAR-8 ovarian.
The test system of assay [13] is OVCAR-5 ovarian.
The subject of assay [14] is OVCAR-4 ovarian.
Assay [15] deals with SK-OV-3 ovarian.
Assay [16] concerns IGROV1 ovarian.
In assay [17] the test system is HS 578T breast.
Assay [18] concerns NCI/ADR-RES ovarian.
The test system of assay [19] is OVCAR-3 ovarian.

About 83,000 compounds went through this panel and 20% of them were active in at least one assay; those are over-represented in the sample as a whole.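 Compound tested at a single concentration for 48 hours in 96-well plates; a percent growth value below 10 was scored as active.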 Values without a mark were called inactive. Active and inactive are the calls of the source.

For the compound `O=c1cc(CSc2nnc(SCc3cc(=O)oc4c3ccc3ccccc34)o2)c2ccc3ccccc3c2o1`, the growth was 87.8% in assay [1]; 94.7% in assay [2]; 81.2% in [3]; 98.8% in assay [4]; 102% in assay [5]; 97.4% in assay [6]. The growth was 98.9% in [7]; 105% in [8]; 98% in [9]; 91.7% in assay [10]; 99.8% in assay [11]; 94.1% in assay [12]. In addition, the growth in assay [13] was 99.7%; in assay [14], 111%; in [15] it was 98.8%; in assay [16], 94.9%; in assay [17], 94.2%; in assay [18] it was 94.4%.

Take `CNC(=O)c1cc(Oc2ccc(NC(=O)Nc3ccc(Cl)c(OC(F)(F)F)c3)c(F)c2)ccn1`: the growth in assay [1] was 14.4%; in assay [2] it was 26.2%; in assay [3], 23%; in assay [4] it was 37.3%; in [5], 28.2%; in [6], 45.8%. Further, the growth in assay [7] was 36.9%; in assay [8] it was 30.1%; in [9], 20.2%; in assay [11], 13.6%; in [12], 30.3%; in assay [13], 56.7%. Besides, the growth in [14] is 5.4% (active); in assay [15] it was 64.9%; in [16], 46.4%; in assay [19], 39.8%; in assay [17] it was 51.9%; in assay [18] it was 31.6%.

On to `COc1cccc2c1C(=O)c1c(O)c3c(c(O)c1C2=O)C[C@](O)(C(=O)CO)C[C@H]3O[C@@H]1C[C@@H](NC(=O)CCCN(C)C2(c3ccc(F)cc3)CC3CCC2C3)[C@H](O)[C@@H](C)O1` (some centres undefined), for which the growth in assay [1] was 47.1%; in [2], -46.3% (active); in [3], 71.7%; in assay [4] it was 54.6%; in assay [5], -86% (active); in [6], 61.9%. For the same compound, the growth is 52.5% in [7]; -29% (active) in [8]; -37% (active) in assay [9]; -60.2% (active) in assay [10]; -41% (active) in assay [11]; -43.1% (active) in [12]. In addition, the growth in [13] was -48.3% (active); in assay [14], -68.9% (active); in assay [15], 84.4%; in assay [16], 55.2%; in assay [19], -84.8% (active); in assay [17] it was 51.2%. Moreover, the growth in assay [18] was 82.4%.

On to `CCOc1ccc(-n2nc(C(=O)Nc3cc(OC)c(OC)c(OC)c3)nc2-c2cc(OC)c(OC)c(OC)c2)cc1`, for which the growth in [1] is 85.6%; in assay [2], 96.1%; in assay [3], 52.6%; in assay [4], 104%; in assay [5] it was 85.7%; in [6], 77.4%. Besides, the growth in assay [7] was 67.3%; in assay [8], 66.5%; in assay [9], 67.5%; in [11] it was 55.7%; in [12], 74%; in assay [13] it was 102%. Moreover, the growth was 68.1% in assay [14]; 99.7% in assay [15]; 90.8% in assay [16]; 86.9% in assay [19]; 65.6% in assay [17]; 85.8% in [18].

Turning to `CCOC(=O)c1sc(Nc2ccc(Cl)cc2)nc1C`, the growth is -0.883% (active) in [1]; 7.71% (active) in assay [2]; -9.64% (active) in assay [3]; 26.5% in [4]; 14.3% in [5]; 10.4% in [6]. Besides, the growth in assay [7] is -32.9% (active); in [8], 17.8%; in assay [9], 10.7%; in [10] it was 11%; in assay [11], 7.4% (active); in assay [12], 19.8%. In addition, the growth in assay [13] is 51.6%; in [14], 18.2%; in assay [15], 20.3%; in assay [16], 19.3%; in assay [19], 27.4%; in assay [17], 10.1%. Moreover, the growth in assay [18] is 17.5%.

As to `OCCN1CCN(c2nc(Nc3ccc(-c4nc5ccccc5[nH]4)cc3)c3cn[nH]c3n2)CC1`, the growth in assay [1] is -83.6% (active); in assay [2] it was -80.4% (active); in [3], -89.4% (active); in assay [4], -97.2% (active); in assay [5], -85.3% (active); in [6], -97.3% (active). Besides, the growth in assay [7] was -78.8% (active); in assay [8], -73.9% (active); in assay [9], -79.6% (active); in [10] it was -61.1% (active); in assay [11], -48.5% (active); in assay [12] it was -91% (active). Moreover, the growth is -76.2% (active) in assay [13]; -74.6% (active) in [14]; -95.9% (active) in assay [15]; -78% (active) in assay [16]; -82.3% (active) in [19]; -47% (active) in assay [17]. Further, the growth in assay [18] is -77.3% (active).

With `c1ccc2[nH]c(-c3ccc(Nc4nc(N5CCCC5)nc5[nH]ncc45)cc3)nc2c1`, the growth is -48.1% (active) in assay [1]; -8.31% (active) in [2]; -27.1% (active) in [3]; -6.9% (active) in [4]; -58.3% (active) in assay [5]; -22.3% (active) in assay [6]. Besides, the growth in [7] was 94.5%; in [8] it was -29.7% (active); in assay [9] it was -44.1% (active); in assay [10], -31.1% (active); in [11], -34.4% (active); in assay [12], -55.1% (active). Further, the growth in [13] was 17.9%; in assay [14], 10.7%; in [15], 22.2%; in assay [16] it was 4.03% (active); in [19] it was -53.1% (active); in [17], -34% (active). The growth in assay [18] was 1.12% (active).

`CC/C=C\C[C@H](O)C/C=C1/C(=O)C=C[C@@]1(C)C/C=C\CCCC(=O)OC`: the growth in [1] is 103%; in assay [2], 104%; in [3], 92.1%; in [4] it was 95.9%; in assay [5], 101%; in assay [6] it was 96.9%. Also, the growth in [7] was 97.3%; in assay [8], 108%; in assay [9] it was 94.4%; in assay [10], 103%; in [11], 103%; in [12] it was 97.8%. In addition, the growth was 99.8% in assay [13]; 101% in [14]; 112% in assay [15]; 109% in assay [16]; 114% in [19]; 103% in assay [17]. In addition, in [18], the growth was 94.8%.
